We go through four compounds from PubChem BioAssay (EPA / NIEHS).

Read-out in test [1]: Collagen I, COL1A1 (gene 1277)
In words: BSK_MyoF_CollagenI: BioMAP Diversity Plus: MyoF Assay for Collagen I Biomarker Activity (AID 2284238). The following applies: primary human lung fibroblasts. The procedure, abridged:
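ELISA readout of Collagen I after 24 h chemical treatment of primary human lung fibroblast cultures; gain of signal scored relative to DMSO vehicle baseline.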

Read-out in test [2]: Collagen III, COL3A1 (gene 1281)
In words: BSK_MyoF_CollagenIII: BioMAP Diversity Plus: MyoF Assay for Collagen III Biomarker Activity (AID 2284239). The following applies: primary human lung fibroblasts. The procedure, abridged:
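Lung fibroblast culture; 24 h compound exposure; collagen III by ELISA; gain-of-signal fit vs DMSO baseline.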

Test [3] is described as follows: CCTE_Mundy_HCI_hNP1_Casp3_7: CCTE's Caspase-Glo 3/7 Assay in human neuroprogenitor cells for Apoptosis, Mundy Lab (AID 2284240). The essentials:
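Luminescent caspase-3/7 readout, 26.5 h post-dose, in human neural progenitor cells from WA09 embryonic stem cells. Cells grew 40–44 h at 37 °C, 5% CO2 before chemical addition. Activity analysed as signal increase over DMSO baseline.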

Read-out in test [4]: Interleukin 17F (IL17F), IL17F (gene 112744)
In words: BSK_BT_xIL17F: BioMAP Diversity Plus: BT Assay for Interleukin 17F (IL17F) Biomarker Activity (AID 2284243). The following applies: primary human B cells with PBMC. The essentials: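 Secreted IL-17F, read on LumineX xMAP beads, was taken as the endpoint. Cultures combined human B cells and peripheral blood mononuclear cells, sampled 24 hours after dosing, with DMSO serving as negative control.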

Read-out in test [5]: Actin alpha 1 (ACTA1), ACTA1 (gene 58)
Briefly: BSK_MyoF_ACTA1: BioMAP Diversity Plus: MyoF Assay for Actin alpha 1 (ACTA1) Biomarker Activity (AID 2284244). The conditions noted are these: primary human lung fibroblasts. The essentials:
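Lung fibroblasts, human primary, 24 h compound exposure → a-SMA ELISA. Positive-direction fit vs DMSO control.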

Read-out in test [6]: Interleukin 2 (IL2), IL2 (gene 3558)
Briefly: BSK_BT_xIL2: BioMAP Diversity Plus: BT Assay for Interleukin 2 (IL2) Biomarker Activity (AID 2284245). The conditions noted are these: primary human B cells with PBMC. The essentials: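 B cell + PBMC co-culture (human primary), compound added, 24 h incubation; secreted IL-2 measured multiplexed on Luminex xMAP; gain-of-signal fit vs DMSO.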

Read-out in test [7]: Basic fibroblast growth factor (bFGF), FGF2 (gene 2247)
Briefly: BSK_MyoF_bFGF: BioMAP Diversity Plus: MyoF Assay for Basic fibroblast growth factor (bFGF) Biomarker Activity (AID 2284246). The following applies: primary human lung fibroblasts. The procedure, abridged:
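ELISA-measured bFGF level serves as the read-out, taken 24 h after chemical dosing of human lung fibroblasts. Values represent signal gain over the DMSO negative control.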

Read-out in test [8]: Collagen IV, COL4A1 (gene 1282)
In words: BSK_MyoF_CollagenIV: BioMAP Diversity Plus: MyoF Assay for Collagen IV Biomarker Activity (AID 2284247). The conditions noted are these: primary human lung fibroblasts. The essentials:
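Steps: dose human lung fibroblasts; culture 24 h; quantify Collagen IV by ELISA; fit increase versus DMSO control. Parallel SRB total-protein staining (0.1% SRB after 10% TCA fixation, 560 nm) tracks overt cytotoxicity.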

Read-out in test [9]: Monokine induced gamma interferon (MIG), CXCL9 (gene 4283)
Briefly: BSK_KF3CT_MIG: BioMAP Diversity Plus: KF3CT Assay for Monokine induced gamma interferon (MIG) Biomarker Activity (AID 2284248). The following applies: primary human keratinocytes with fibroblasts. The procedure, abridged:
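ELISA read-out of MIG after 24 h chemical exposure of human skin primary co-culture (keratinocytes, foreskin fibroblasts). Gain of signal relative to DMSO negative control was analysed.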

Read-out in test [10]: Vascular cell adhesion molecule 1 (VCAM1), VCAM1 (gene 7412)
Briefly: BSK_BF4T_VCAM1: BioMAP Diversity Plus: BF4T Assay for Vascular cell adhesion molecule 1 (VCAM1) Biomarker Activity (AID 2284249). The following applies: primary human bronchial epithelial cells with fibroblasts. The essentials:
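Human bronchial epithelial cell and dermal fibroblast co-culture exposed 24 h. VCAM-1 measured by ELISA; parallel SRB total-protein staining for cytotoxicity. Fitted in positive direction relative to DMSO.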

Read-out in test [11]: Collagen I, COL1A1 (gene 1277)
Briefly: BSK_hDFCGF_CollagenI: BioMAP Diversity Plus: hDFCGF Assay for Collagen I Biomarker Activity (AID 2284250). The following applies: primary human foreskin fibroblasts. The essentials: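 Human skin primary fibroblasts dosed with test chemical, harvested at 24 h, Collagen I quantified by ELISA; parallel SRB staining (0.1% SRB after 10% TCA fixation, 560 nm) tracked cytotoxicity.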

Read-out in test [12]: Interferon-inducible T-cell alpha chemoattractant (ITAC), CXCL11 (gene 6373)
In words: BSK_hDFCGF_ITAC: BioMAP Diversity Plus: hDFCGF Assay for Interferon-inducible T-cell alpha chemoattractant (ITAC) Biomarker Activity (AID 2284251). The conditions noted are these: primary human foreskin fibroblasts. The essentials: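 Primary human foreskin fibroblasts (hDFCGF system) treated for 24 h; I-TAC quantified by ELISA. Gain-direction fitting versus DMSO; parallel SRB staining of total protein flagged overt cytotoxicity.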

Read-out in test [13]: Plasminogen activator inhibitor-1 (PAI1), SERPINE1 (gene 5054)
Briefly: BSK_KF3CT_PAI1: BioMAP Diversity Plus: KF3CT Assay for Plasminogen activator inhibitor-1 (PAI1) Biomarker Activity (AID 2284252). The conditions noted are these: primary human keratinocytes with fibroblasts. The essentials:
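ELISA read-out of PAI-1 taken 24 h after chemical treatment of a human skin primary co-culture of keratinocytes and foreskin fibroblasts. Increases over DMSO-treated wells defined activity.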

Read-out in test [14]: Monocyte Chemoattractant Protein-1 (MCP1), CCL2 (gene 6347)
In words: BSK_IMphg_MCP1: BioMAP Diversity Plus: IMphg Assay for Monocyte Chemoattractant Protein-1 (MCP1) Biomarker Activity (AID 2284253). The following applies: primary human endothelial cells with macrophages. The procedure, abridged: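 Human venular endothelial cells co-cultured with macrophages; MCP-1 measured by ELISA 24 hours post-dose and fitted against DMSO. Cytotoxicity monitored by SRB total-protein staining in parallel cultures.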

A short description of test [15]: TAMU_HCS_1.5hr_SingleDonor1434_Cytotoxicity: Cytotoxicity Assessment using High-content Screening (HCS) Fluorescent Imaging for the Texas A&M University (TAMU) 1.5-hr Human Induced Pluripotent Stem Cell (iPSC)-derived Cardiotoxicity Assay (AID 2284234; active = hit-call score of the fitted dose curve at least 0.9, where 1 is the maximum). The essentials:
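Human iPSC-derived cardiomyocytes dosed at 0.2, 1, 10, 100 uM final (0.5% DMSO) for 90 min at 37 C. Hoechst 33342-stained nuclei counted by 10x high-content imaging; POD is EC10, a 10% drop in total cell count versus DMSO.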

Test [16] in a line: CCTE_Mundy_HCI_Cortical_NOG_NeuronCount: CCTE's Neurite Outgrowth Assay in rat cortical cells for Neuron Count, Mundy Lab (AID 2284236; active = hit-call score of the fitted dose curve at least 0.9, where 1 is the maximum;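 also: neurons counted by imaging betaIII-tubulin and Hoechst stained cortical cells; cells exposed to compound for about 48 hours before fixation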). The essentials: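 Read-out: neuron number by high-content imaging of betaIII-tubulin (Alexa Fluor-488) and Hoechst-labelled rat primary cortical cells.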
Test [17] in a line: CCTE_Mundy_HCI_Cortical_NOG_BPCount: CCTE's Neurite Outgrowth Assay in rat cortical cells for Branch Point Count, Mundy Lab (AID 2284237).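 Also: branch points counted about two days after chemical exposure.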 The essentials:
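Measured 50.33 h after dosing, this morphology endpoint uses rat primary cortical cultures labelled for betaIII-tubulin. Branch points are quantified by high-content imaging, with DMSO as negative control and baseline.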

Test [18] can be described thus: CCTE_Mundy_HCI_hNP1_CellTiter: CCTE's Cell Titer-Glo 2 Assay in human neuroprogenitor cells for Viability, Mundy Lab (AID 2284241; active = hit-call score of the fitted dose curve at least 0.9, where 1 is the maximum;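 also: a hit is a drop in ATP luminescence versus DMSO meaning reduced viability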). The procedure, abridged: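 Viability read as luminescent ATP content (CellTiter-Glo, 30 min room temperature) twenty-four hours after dosing, relative to DMSO. Cells: WA09-derived hNP1 neuroprogenitors on poly-L-ornithine/laminin, plated 40 to 44 hours before chemical.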
In general terms: In ATP-based viability assays light output follows the ATP content of the culture.

Test [19] is described as follows: CCTE_Mundy_HCI_Cortical_Synap_Neur_Matur_NeuronCount: CCTE's Synaptogenesis and Neurite Maturation Assay in rat cortical cells for Neuron Count, Mundy Lab (AID 2284242; active = hit-call score of the fitted dose curve at least 0.9, where 1 is the maximum;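 also: hits reduce neuron count versus DMSO baseline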). The essentials: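 Neuron number was scored by automated high-content imaging of Hoechst- and MAP2-labelled rat primary cortical cells. Glial growth was arrested with AraC at DIV 5, compounds were applied from DIV 7, and cultures ended at DIV 12.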

One may read the AC50 as the midpoint of the concentration-response curve, whichever way the signal moves.

Values joined by “and” are separate entries in the source; they are usually repeats but may differ in a detail not shown here. Equal values may be shown once. Records with an inconclusive call do not appear. Some structures have more than one record in an assay (separate samples or runs), and their calls can disagree. Active and inactive are the calls of the source. The calls were made as follows, unless noted: active = hit-call score of the fitted dose curve at least 0.9, where 1 is the maximum; inactive = score below 0.9.

Consider `OCCC(F)(F)C(F)(F)C(F)(F)C(F)(F)C(F)(F)C(F)(F)F`, for which the AC50 in test [1] was 54.6 µM (active); in [4], 5.95 µM (active); in test [11], 30 µM (active) and 46.9 µM (active); in [12] it was 55 µM (active) and 57.4 µM (active). The result in test [1], in test [2], in [3], in test [4], in [5] and in test [6] was inactive. The result in [7], in test [8], in test [9], in test [10], in test [13] and in test [14] was inactive.
In the case of `NCC(F)(F)C(F)(F)C(F)(F)C(F)(F)C(F)(F)C(F)(F)C(F)(F)F`, the result in test [1], in test [2], in test [4], in test [5], in test [6] and in test [7] was inactive. For the same compound, the result in [8], in test [9], in [10], in test [11], in [12] and in test [13] was inactive. The outcome in test [14] was inactive. For the same compound, the AC50 in test [12] is 12.1 µM (active).
Take `CC#C[C@]1(O)CC[C@H]2[C@@H]3CCC4=CC(=O)CCC4=C3[C@@H](c3ccc(N(C)C)cc3)C[C@@]21C`: the compound was classed as inactive in test [15]. Besides, the AC50 is 69.2 µM (active) and 15 µM (active) in test [16]; 26.2 µM (active) and 24.2 µM (active) in test [17]; 13.5 µM (active) and 18.4 µM (active) in [3]; 27.4 µM (active) and 21.6 µM (active) in test [18]; 22.9 µM (active) and 25.2 µM (active) in [19].
As for `C[C@@H]1C[C@H]2[C@@H]3CCC4=CC(=O)C=C[C@]4(C)[C@@]3(F)[C@@H](O)C[C@]2(C)[C@@]1(O)C(=O)COP(=O)(O)O`, the result in [1], in test [2], in test [4], in [5], in test [7] and in test [8] was inactive. Further, the result in [9], in test [10], in test [11], in [12] and in [13] was inactive. Further, the AC50 is 0.277 µM (active) in test [4]; 0.267 µM (active) in test [5]; 807 nM (active) and 148 nM (active) in [6]; 1.1 µM (active) in test [12]; 1.04 µM (active) and 1.15 µM (active) in test [14].
